# In ChEMBL document CHEMBL4513216, “Probing the Open Global Health Chemical Diversity Library for Multistage-Active Starting Points for Next-Generation Antimalarials” (ACS Infect Dis, 2020):
# Screen size: about 68,000 compounds; about 2,700 (4%) showed an effect of 50% or more. This excerpt belongs to a sample that is enriched for strong results.
# Tested on: Plasmodium berghei
# Assay: Screen against P. berghei liver stage (PbLuc), transformed with Luciferase, at 2uM
# Assay type: functional, HepG2
# Conditions: tested at 2 uM
row,SMILES,INHIBITION [%]
1,COCCC1COC2(CCN(C(=O)c3ccncc3)CC2)C1 (stereo unspecified),2.5
2,O=C(Cc1ccccc1)C1CCCN(Cc2cncn2C2CCCC2)C1 (stereo unspecified),19.75
3,CC(C)c1nc2c(n1C)CCN(CC(=O)Nc1ccncc1)C2,-14.17
4,CCc1nn(C)c2[nH]nc(NC(=O)c3cccnc3NC(C)C)c12,54.87
5,c1ccc(-c2nc(CN3CCn4c(nnc4C4CC4)C3)cs2)cc1,34.39
6,COc1c(C2CCCN2Cc2nccn2C)c(C)nn1C (stereo unspecified),56.47
7,CCN1CCCC1CNCc1cc2cc(OC)ccc2[nH]c1=O (stereo unspecified),42.49
8,CCc1nc(C)sc1CN1CC[C@](O)(CC)[C@H](O)C1,20.36
9,CCN(CC)c1nc(Nc2cccc(C(=O)O)c2)nc2ccccc12,22.51
10,Cc1cc2nc(-c3cn(C4CCNCC4)nn3)[nH]c2cc1C,28.14
11,CCN1CCCC1CNC(=O)c1cc(COc2cccc(F)c2)[nH]n1 (stereo unspecified),21.67
12,CNc1ncc(C(=O)N2CCOC(C(=O)NC3CCCC3)C2)cn1 (stereo unspecified),8.75
13,Cn1ccc(CN2CCC(CC(=O)NC3CCCC3)CC2)cc1=O,-17.37
14,CCCNc1ncc(CN2CCC3(CC2)CNC(=O)C3)cn1,29.94
15,NC(=O)c1cn(CC2CC2)c(C2CC2)n1,-4.87
16,CCCc1cc(NC2CCc3ncnn3C2)n2ncnc2n1 (stereo unspecified),8.91
17,CN(CC(=O)N1CCOCC(CO)C1)Cc1ccccn1 (stereo unspecified),14.96
18,CCn1c(=O)nc(N)c2c(-c3ccc(OC)cc3)csc21,-37.19
19,Cc1ccc(C2CSCCN2CCS(C)(=O)=O)cc1 (stereo unspecified),38.67
20,Cc1cnc(N2CC3(CCN(C(=O)c4ccoc4)C3)C2)nc1,-18.49
21,Cc1csc([C@@H]2C[C@H]3CN(c4ncc(F)cn4)C[C@H]3O2)n1,19.01
22,CC(C)C(=O)N1CC2(CCN(CC(C)(C)C)CC2)C1,50.72
23,CCc1nc(CN2CCCN(C(=O)c3occc3C)CC2)cs1,21.52

row,SMILES,INHIBITION [%]
1,CN1CCN([C@@H]2CN(C(=O)c3cc4cccc(F)c4[nH]3)C[C@H]2O)CC1,-17.65
2,O=C(c1ccccn1)N1CCCC(c2nccn2CC2CCC2)C1 (stereo unspecified),14.41
3,O=C(Cn1nc(Br)nc1Br)N1CCCC1,-14.58
4,CNC(=O)c1nc(CN2CCOC(C(F)(F)F)C2)no1 (stereo unspecified),65.76
5,Cc1ccc(C(=O)NCCNC(=O)c2cncnc2C(C)C)cc1F,57.34
6,CCc1cc(NCC(O)CN2CCCCC2)n2ncnc2n1 (stereo unspecified),16.01
7,Cc1cnn(CC2CCCN2C(=O)c2cnc3n[nH]c(C)c3c2)c1 (stereo unspecified),-27.31
8,Fc1cc(Cl)cnc1N1CCCC(c2nccn2Cc2ccccn2)C1 (stereo unspecified),3.97
9,COCCNC(=O)CCNc1cc(C)nc(-c2ccncc2)n1,69.06
10,O=C1CC2(CCCNC2)C(=O)N1Cc1ccc(Cl)cc1 (stereo unspecified),-59.66
11,Cn1c(N)nnc1SCc1c(F)cccc1Br,-3.53
12,COC(=O)N1CCc2ccc(NC(=O)c3cn(C)nn3)cc2C1,41.44
13,CCCN1C[C@@H]2CC[C@H]1CN(C(=O)c1ccc(N(C)CCO)cc1)C2,6.73
14,O=C(NC1CCCC1)C1CCN(c2cc(-n3ccnc3)ncn2)CC1,70.33
15,O=C(CC1CC1)N(Cc1cccnc1)CC1CCN(C2CCCC2)CC1,-53.72
16,Cn1ccnc1CN1CCCC2(CCN(CC3CCCO3)CC2)C1 (stereo unspecified),26.46
17,COCCN1CCN(Cc2cccc(C(=O)N(C)C)c2)CC1,21.83
18,CC(=O)N1CCc2[nH]cnc2C12CCN(C(=O)Cc1cccs1)CC2,63.14
19,COc1cc(NC(=O)c2nc3ccccc3n(C)c2=O)cc(OC)c1,-1.01
20,COc1ccc(OCC2CCCN(Cc3ccncc3)C2)cc1 (stereo unspecified),-1.29
21,COc1c(CNC2CCCc3ccccc32)c(C(C)C)nn1C (stereo unspecified),69.22
22,CC(C)c1nc(C2CCCN2c2ccnc(C3CCCC3)n2)no1 (stereo unspecified),14.92
23,COc1cccc(CC(=O)N2CCc3ncnc(NC(C)C)c3CC2)c1,2.71

row,SMILES,INHIBITION [%]
1,Cc1nc(CCCNC(=O)C2CC(=O)N(C(C)(C)C)C2)sc1C (stereo unspecified),13.87
2,O=C(c1cscn1)N1CCC2(CN(Cc3ccsc3)C2)C1,-27.26
3,CC(C)c1nccc(C2CC(=O)Nc3n[nH]c(C4CCC4)c32)n1 (stereo unspecified),53.33
4,COCc1ncc(CN2CCC3(CCNCC3)CC2)cn1,-8.84
5,CC1CN(CC(=O)NCCc2ccncc2)Cc2ccccc2O1 (stereo unspecified),11.9
6,CCCS(=O)(=O)NCC(O)c1c(Cl)cccc1Cl (stereo unspecified),-35.21
7,CCc1cnc(C)nc1NCC(O)CN1CCCCCC1 (stereo unspecified),80.68
8,Cc1cc(N2CCCCC2)c(C#N)c(C)n1,54.44
9,COCCn1c2c(ccc1=O)CC(NCc1cccnc1OC)CC2 (stereo unspecified),-1.81
10,Cc1nc(C)n(C2CCCN(C(=O)c3ccc(OC(C)C)nc3)C2)n1 (stereo unspecified),3.33
11,O=C(c1c[nH]cn1)N1CCCn2c(nnc2Cn2cccc2)C1,26.44
12,CC(C)(C)c1cnc(CN2CCC(CN3CCOCC3)CC2)o1,-10.87
13,Cc1nn(-c2ccccc2)c2c1c(C(F)F)cc(=O)n2CC(=O)O,13.39
14,Cc1nnc(NCc2cccnc2N(C)C)c(C#N)c1C,53.03
15,COc1cccc(CN2CCOC(c3cnccn3)C2)c1F (stereo unspecified),4.47
16,COc1c(C2CCCN2C(=O)c2cc(C)on2)c(C)nn1C (stereo unspecified),51.94
17,CCc1nnc(C(C)N2CCN(CCC(C)(C)C)CC2)o1 (stereo unspecified),38.97
18,COc1ccc(CN2CCC3(CCN(c4cccnc4)C3=O)C2)cc1 (stereo unspecified),0.83
19,Cc1ccc(C(=O)N2CCc3ncc(Cn4cccn4)n3CC2)cn1,16.43
20,Cc1ccc(N2CC[C@@H]3CN(Cc4cc[nH]n4)C[C@@H]3C2)nn1,27.95
21,COCCNC1(c2ccc(Cl)cc2)CCOCC1,60.9
22,O=C(NCCCc1ccco1)c1ccc(N2CCOCC2)cc1,-89.85
23,CS(=O)(=O)Cc1ccc(CNc2ncc(C#N)cc2Cl)cc1,-35.5

row,SMILES,INHIBITION [%]
1,Cc1ccc(CN2CCC3(CCCN3S(C)(=O)=O)CC2)s1,-26.46
2,Cc1ccc(C(=O)NCC(O)CN2CCCC2=O)c(C)c1 (stereo unspecified),-40.9
3,CO[C@@H]1CCN(Cc2nccs2)C[C@@H]1Cc1cccc(C)c1,10.17
4,Cn1[nH]c(C2CCC2)c(-c2ccc3c(c2)OCO3)c1=N,14.06
5,CCOC(=O)c1n[nH]cc1CN1CCOC(Cc2ccccc2)C1 (stereo unspecified),-30.18
6,Cc1cccc(C(=O)N2CCCC(c3noc(C)n3)C2)n1 (stereo unspecified),-11.71
7,CCc1nnc2n1CCN(C(=O)CN(CC)CC)C2,58.05
8,Cc1ccc(-c2nc(CN3CCN(S(=O)(=O)N(C)C)CC3)cs2)o1,53.12
9,CS(=O)(=O)N1CCC2(CCN(C(=O)c3cccs3)CC2)CC1,11.79
10,CCOCCOC(C)C(=O)NCc1cn2cc(Cl)ccc2n1 (stereo unspecified),52.74
11,CS(=O)(=O)NCc1cnc2n1CCN(Cc1ccoc1)CC2,50.17
12,Fc1ccc(-c2n[nH]cc2CNCCn2cccn2)cc1,11.01
13,Cc1nc(C)c(CC(=O)NCc2cccnc2OC2CCCC2)c(=O)[nH]1,-10.1
14,Cc1ccc(CN2CCCC3(CCCN3S(C)(=O)=O)C2)s1 (stereo unspecified),51.26
15,CN(C)c1nccc(N(C)Cc2nc3ccccc3n2C)n1,13.51
16,CCCc1noc(C2CCN(S(=O)(=O)c3cccs3)CC2)n1,-64.06
17,CCOCC1CN(C(=O)c2cnoc2C)Cc2cn(C)nc21 (stereo unspecified),-10.98
18,CC(C)CN1C(=O)CC[C@H]2CN(Cc3ncc[nH]3)CC[C@H]21,20.74
19,Cc1cnc(-c2nc(C3CCN(Cc4ccccc4O)CC3)no2)cn1,-10.49
20,CCn1ncc2c1CCCC2NCc1cc(Cl)c(OC)c(OC)c1 (stereo unspecified),11.18
21,CC(C)NC(=O)Cn1cc(OCc2ccc(F)cc2)c(=O)cc1CO,14.65
22,C=C(C)COCCNC(=O)C1CCCN1C(C)=O (stereo unspecified),45.75
23,CCC(C)(C)NC(=O)COC(=O)c1cc(C)ccc1NC(=O)N(C)C,60.64

row,SMILES,INHIBITION [%]
1,Cc1cnn(C2CN(CCOc3ccc(C#N)cc3)C2)c1,-22.06
2,CCc1noc(CN(CC(=O)N2CCCCC2)c2ccc(C)cc2)n1,38.67
3,Clc1cccc(C(CNCc2ccccn2)N2CCOCC2)c1 (stereo unspecified),20.8
4,Cc1cn2c(n1)CCC(NC(=O)CCn1cncn1)C2 (stereo unspecified),19.64
5,CCCc1noc(C2CCN(C(=O)C3CCCO3)CC2)n1 (stereo unspecified),15.58
6,CCSC1=Nc2c(cnn2-c2ccc(Cl)cc2)C2=NCCCN12,51.78
7,CN(C)[C@H]1CCCCN(C(=O)c2cccc(-c3cccc(F)c3)c2)C1,36.79
8,Cc1nn(C)c(C)c1C1CCCN1C(=O)c1ccc(C(N)=O)cn1 (stereo unspecified),-27.71
9,CN(Cc1csc(-c2cccs2)n1)Cc1cccnc1N,27.47
10,c1ccc(CO[C@H]2CC[C@H]3[C@H]2OCCN3CCN2CCCCC2)nc1,27.42
11,CN(C)CCN(C)C(=O)Cn1cccc2cc(-c3ccc(F)cc3)nc1-2,31.81
12,COc1cccc(CN(C)Cc2cc(C#N)ccc2F)c1OC,56.49
13,O=C(NCC1CCOC1)c1cc(-c2cccc(Cl)c2)[nH]n1 (stereo unspecified),47.03
14,O=C(O)c1c(-c2cccnc2)ncc2c1CCN(CC1CCOC1)C2 (stereo unspecified),21.13
15,CCN(CC)C(=O)N1CCN(Cc2cnc(C)nc2)[C@H]2CS(=O)(=O)C[C@H]21,29.51
16,CCOc1ccc2ccccc2c1CNCC1CCNCC1,-14.75
17,NC(=O)c1ccc(-c2nc3c(c(=O)[nH]2)CCNC3)cc1,41.78
18,CCC(=O)N1CCCC1c1nccnc1Nc1nc(C)cc(C)n1 (stereo unspecified),44.72
19,CN(C)CC1CN(c2ncnc3[nH]ccc23)CCO1 (stereo unspecified),-35.72
